Laboratory results published in PubChem BioAssay (Tox21).
Records with an inconclusive call do not appear. Activity calls are given as the source filed them. Unless noted, calls come from the whole dose curve; as a rule, active = well fitted curve in the direction sought with a large enough effect in the repeat runs; inconclusive = weak or mixed curves; inactive = no such curve, though single readings can be large; an effect the other way counts as inactive or inconclusive.

What was measured:
[1] = qHTS assay to identify small molecule agonists of the RXR signaling pathway - cell viability counter screen (AID 1159529); note: nearly all actives have a fitted effect of over 50% in size
In short: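 Compounds dissolved in DMSO were pinned onto HEK 293T cells carrying a beta-lactamase reporter under RXR-alpha control and incubated 16 hr. Cytotoxicity was then quantified by CellTiter-Glo luminescence.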

[2] = qHTS assay to identify small molecule antagonists of the retinoid acid receptor (RAR) signaling pathway - cell viability counter screen (AID 1159551); note: nearly all actives have a fitted effect of over 35% in size
In short: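 Cytotoxicity counter screen: ATP content quantified by CellTiter-Glo luminescence in C3RL4 cells treated 6 hr at 37 C with compound and retinol (1 uM final). Cells plated at 1,000/well and cultured overnight before dosing.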

[3] = qHTS assay to identify small molecule agonists of the retinoic acid receptor (RAR) signaling pathway (AID 1159553)
In short: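 Luminescence was measured 30 min after luciferase reagent addition at room temperature. Before that, C3RL4 reporter cells (1,000 per well, plated overnight) were treated with compound for 6 hr at 37 C and 5% CO2.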

[4] = qHTS assay to identify small molecule antagonists of the estrogen related receptor (ERR) signaling pathway from Tox21 library - cell viability counter screen (AID 1224834); note: nearly all actives have a fitted effect of over 30% in size
In short: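 CellTiter-Fluor fluorescence, read after 30 min at 37 C, measures viability of ERR cells. Cells plated at 2,000/well and incubated 6 h before pin-tool compound addition, then exposed 17.5 hours at 37 C.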

[5] = biological target: Luciferin 4-monooxygenase (Photinus pyralis) (UniProt P08659); assay: qHTS assay to identify small molecule inhibitors of firefly luciferase (AID 1224835); note: nearly all actives have a fitted effect of over 25% in size
Luciferin 4-monooxygenase (Photinus pyralis), sequence (P08659 whole entry, looked up): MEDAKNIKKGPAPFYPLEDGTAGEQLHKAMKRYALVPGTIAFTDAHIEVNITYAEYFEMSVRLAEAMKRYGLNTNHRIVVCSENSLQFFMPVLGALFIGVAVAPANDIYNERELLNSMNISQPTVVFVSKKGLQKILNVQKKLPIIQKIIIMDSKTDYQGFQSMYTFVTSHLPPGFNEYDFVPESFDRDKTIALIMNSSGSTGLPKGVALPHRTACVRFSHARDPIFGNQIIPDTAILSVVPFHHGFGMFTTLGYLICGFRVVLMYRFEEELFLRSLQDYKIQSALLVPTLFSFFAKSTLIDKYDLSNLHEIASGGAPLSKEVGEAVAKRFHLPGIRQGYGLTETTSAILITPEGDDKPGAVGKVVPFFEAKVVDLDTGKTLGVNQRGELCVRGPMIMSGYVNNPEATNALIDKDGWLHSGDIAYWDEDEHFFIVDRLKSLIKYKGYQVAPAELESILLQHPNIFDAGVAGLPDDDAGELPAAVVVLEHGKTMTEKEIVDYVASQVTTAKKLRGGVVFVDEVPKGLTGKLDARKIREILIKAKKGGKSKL
In short: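 Biochemical qHTS: compounds run as interplate titrations against purified firefly enzyme, with D-luciferin and ATP each at its KM concentration. Light output recorded by CCD imaging.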

[6] = qHTS assay to identify small molecule agonists of the constitutive androstane receptor (CAR) signaling pathway - cell viability counter screen (AID 1224836); note: nearly all actives have a fitted effect of over 45% in size
In short: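 23 h treatment, 37 C, 5% CO2. Cell line: HepG2 stably expressing hCAR with a CYP2B6-2.2kb construct. Co-treatment: PK11195, 0.75 uM final. Read-out: CellTiter-Fluor fluorescence intensity.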

[7] = qHTS assay to identify small molecule antagonists of the constitutive androstane receptor (CAR) signaling pathway - cell viability counter screen (AID 1224837); note: nearly all actives have a fitted effect of over 45% in size
In short: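 Cytotoxicity counter-screen: CellTiter-Fluor fluorescence after 23 h compound exposure (15-point qHTS) in double-stable HepG2-CYP2B6-hCAR cells, with 50 nM CITCO added.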

[8] = biological target: Nuclear receptor subfamily 1 group I member 3 (Homo sapiens) (UniProt Q14994); assay: qHTS assay to identify small molecule antagonists of the constitutive androstane receptor (CAR) signaling pathway (AID 1224838);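 note: HepG2 cells stably expressing hCAR with CYP2B6 luciferase reporter stimulated by CITCO; nearly all actives have a fitted effect of over 40% in size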
Nuclear receptor subfamily 1 group I member 3 (Homo sapiens), sequence (Q14994 whole entry, looked up): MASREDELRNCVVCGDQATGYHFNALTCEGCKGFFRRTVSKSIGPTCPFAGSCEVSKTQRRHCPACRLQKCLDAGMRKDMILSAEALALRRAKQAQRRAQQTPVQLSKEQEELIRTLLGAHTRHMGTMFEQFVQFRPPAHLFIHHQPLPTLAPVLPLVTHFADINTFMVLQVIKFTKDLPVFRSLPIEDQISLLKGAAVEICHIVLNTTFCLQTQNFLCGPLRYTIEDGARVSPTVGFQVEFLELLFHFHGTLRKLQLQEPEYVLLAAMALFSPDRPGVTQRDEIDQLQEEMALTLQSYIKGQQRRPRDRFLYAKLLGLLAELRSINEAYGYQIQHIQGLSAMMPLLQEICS
In short: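 Antagonism measured as luciferase signal (ONE-Glo, 30 min, room temperature) in CAR-stimulated cells: HepG2-CYP2B6-hCAR double-stable line exposed 24 hr at 37 C to compound in a 15-point series plus 50 nM CITCO.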

[9] = biological target: Nuclear receptor subfamily 1 group I member 3 (Homo sapiens) (UniProt Q14994); assay: qHTS assay to identify small molecule agonists of the constitutive androstane receptor (CAR) signaling pathway (AID 1224839);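 note: HepG2 cells stably carrying human CAR and a CYP2B6 luciferase reporter; nearly all actives have a fitted effect of over 15% in size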
In short: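 Compounds tested at 15 concentrations on HepG2 cells stably harbouring hCAR and CYP2B6-2.2kb reporter constructs, co-treated with PK11195 (0.75 uM final), 24 h at 37 C; luminescent reporter signal quantified.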

[10] = qHTS assay to identify small molecule antagonists of the estrogen related receptor signaling pathway with the pleiotropic PPARgamma coactivator (PGC) from Tox21 10K library - cell viability counter screen (AID 1224840; active = well fitted cell-killing curve with a large enough effect in the repeat runs, not every such curve was filed as active; note: nearly all actives have a fitted effect of over 40% in size)
In short: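 Counter-screen for cytotoxicity: after 17.5 h compound exposure at 37 C, CellTiter-Fluor reagent added to PGC/ERR cells for 30 min and fluorescence read. Cells were seeded at 2,000 per well 6 h before dosing.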

[11] = biological target: Thyrotropin receptor (Homo sapiens) (UniProt P16473); assay: qHTS assay to identify small molecule agonists of the thyroid stimulating hormone receptor (TSHR) signaling pathway (AID 1224843; calls by dose curve; note: nearly all actives have a fitted effect of over 45% in size)
Thyrotropin receptor (Homo sapiens), sequence (P16473 whole entry, looked up): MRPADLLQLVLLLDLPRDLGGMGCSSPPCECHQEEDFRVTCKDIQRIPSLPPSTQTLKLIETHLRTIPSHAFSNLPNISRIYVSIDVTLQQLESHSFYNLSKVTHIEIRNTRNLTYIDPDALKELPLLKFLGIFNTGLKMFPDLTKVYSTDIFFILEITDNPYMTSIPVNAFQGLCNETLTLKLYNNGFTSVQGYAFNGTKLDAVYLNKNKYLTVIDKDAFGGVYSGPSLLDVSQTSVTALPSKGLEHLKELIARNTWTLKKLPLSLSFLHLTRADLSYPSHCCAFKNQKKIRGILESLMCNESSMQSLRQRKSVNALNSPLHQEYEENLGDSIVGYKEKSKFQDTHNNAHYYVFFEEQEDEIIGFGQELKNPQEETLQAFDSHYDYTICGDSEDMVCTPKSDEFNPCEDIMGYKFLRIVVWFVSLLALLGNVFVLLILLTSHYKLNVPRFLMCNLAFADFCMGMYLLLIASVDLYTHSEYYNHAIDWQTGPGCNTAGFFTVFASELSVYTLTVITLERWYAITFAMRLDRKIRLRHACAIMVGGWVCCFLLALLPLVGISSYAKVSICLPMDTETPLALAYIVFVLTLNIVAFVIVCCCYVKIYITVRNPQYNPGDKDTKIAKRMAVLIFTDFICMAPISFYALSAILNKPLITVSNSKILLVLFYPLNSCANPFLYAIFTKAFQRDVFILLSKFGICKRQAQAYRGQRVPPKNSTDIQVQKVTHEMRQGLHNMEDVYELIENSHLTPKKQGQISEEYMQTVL
In short: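 Agonist-mode screen: TSHR HEK293 cells received test chemicals for half an hour at room temperature, then HTRF cAMP detection reagents for one hour prior to fluorescence measurement. Each chemical ran as a 15-concentration series, triplicated.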

[12] = qHTS assay to identify small molecule agonists of the hypoxia (HIF-1) signaling pathway - cell viability counter screen (AID 1224844; calls by dose curve; note: nearly all actives have a fitted effect of over 50% in size)
In short: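 Cytotoxicity measured by CellTiter-Glo ATP luminescence in the wells also read for beta-lactamase signal. Cells were HRE-bla ME-180 (2,000/well, 0.5% dialyzed FBS), exposed to compounds for 17 h at 37C.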

[13] = qHTS assay to identify small molecule agonists of H2AX (AID 1224845; active = well fitted activation curve with a large enough effect in the signal ratio in the repeat runs, not every such curve was filed as active; the % refers to the signal ratio)
In short: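 Wild-type CHO-K1 cells, plated overnight, exposed 3hr at 37C to 15 concentrations (0.76% DMSO final). Lysed, then HTRF anti-pH2AX (S139) cryptate and anti-H2AX-d2 antibodies, 24 hr room temperature; 665/620 nm emission read.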

[14] = qHTS assay to identify small molecule agonists of the hypoxia (HIF-1) signaling pathway (AID 1224846; active = well fitted activation curve with a large enough effect in the signal ratio in the repeat runs, not every such curve was filed as active; the % refers to the signal ratio)
In short: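 Compounds added to ME-180 cells carrying hypoxia-response-element beta-lactamase reporter (0.5% dialyzed FBS, 5 h preplating), 17 h at 37C; agonist activity detected by CCF4-AM B/G FRET read-out.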

[15] = qHTS assay to identify small molecule agonists of H2AX - cell viability counter screen (AID 1224847; calls by dose curve; note: top concentration of the series differs between compounds; nearly all actives have a fitted effect of over 30% in size)
In short: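 Compounds tested at 15 concentrations were incubated 3 hr at 37C with wild-type CHO-K1 cells; cellular ATP-based luminescence (CellTiter-Glo) indicated viability.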

[16] = qHTS assay to identify small molecule antagonists of the estrogen related receptor signaling pathway with the pleiotropic PPARgamma coactivator (PGC) from Tox21 10K library (AID 1224841; call rule not given here; note: actives are mostly falling curves and most rising ones were filed inactive; nearly all actives have a fitted effect of over 50% in size)
In short: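 Luminescence (One-Glo, 30 min at room temperature) after 18 h compound treatment at 37 C of PGC/ERR reporter cells plated at 2,000 cells/well and settled 6 h beforehand.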

[17] = qHTS assay to identify small molecule agonists of the estrogen related receptor (ERR) signaling pathway from Tox21 library (AID 1224849; calls by dose curve; note: nearly all actives have a fitted effect of over 15% in size); settings: ERR reporter cell line, ONE-Glo luciferase, 18 h; at 92.4 µM (top of the series) unless noted
In short: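 Luminescent agonist read-out (One-Glo, 30-minute room-temperature incubation) following 18-hour compound treatment at 37 C of the ERR cell line, which had been plated 6 hours before dosing.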

[18] = qHTS assay to identify small molecule antagonists of the estrogen related receptor (ERR) signaling pathway from Tox21 library (AID 1224848); note: nearly all actives have a fitted effect of over 50% in size
In short: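 Quantitative high-throughput format: ERR reporter cells (2,000/well) pre-incubated 6 h, treated 18 h at 37 C with compounds in DMSO alongside positive and negative controls, then read by ONE-Glo luminescence.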

[19] = qHTS assay to identify small molecule antagonists of the retinoic acid receptor (RAR) signaling pathway (AID 1159552; note: nearly all actives have a fitted effect of over 50% in size)
In short: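 Test chemicals and DMSO controls were pin-transferred onto C3RL4 cells a day after seeding; retinol (1 uM final) followed at once. Luminescent reporter output was quantified after 6 hr of co-incubation and 30 min with detection reagent.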

[20] = qHTS assay to identify small molecule agonists of the estrogen related receptor signaling pathway with the pleiotropic PPARgamma coactivator (PGC) from Tox21 10K library (AID 1224842); note: nearly all actives have a fitted effect of over 15% in size
In short: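 PGC/ERR reporter cell line, 2,000 cells per well, incubated 6 h at 37 C before 23 nL compound in DMSO was added. After 18 h at 37 C, One-Glo luminescence read following 30 min at room temperature.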
% is set by controls: 0 for no effect and ±100 for the full control effect.

CCCCCCCCCCCCCC(=O)OCC
inactive: Potency [1] | outcome [2] | Potency [3] | outcome [4] | Potency [5] | outcome [6] | outcome [7] | outcome [8] | Potency [9] | outcome [10] | Potency [11] | outcome [12] | outcome [13] | outcome [14] | outcome [15]

C=C(C)C(=O)OCCCC
inactive: Potency [1] | outcome [2] | Potency [3] | outcome [4] | Potency [5] | outcome [6] | outcome [7] | outcome [10] | Potency [11] | outcome [12] | outcome [13] | outcome [14] | outcome [15]

CC(=O)Nc1ccc(OCCOCCOc2ccc(NC(C)=O)cc2)cc1
inactive: Potency [1] | outcome [2] | Potency [3] | outcome [4] | Potency [5] | outcome [6] | outcome [8] | Potency [9] | outcome [10] | Potency [16] | Potency [11] | outcome [12] | outcome [13] | outcome [14] | outcome [15] | activity change, positive = activation [17] -16.6% [at 42.5 µM]

CCCCCCCC(=O)N(C)C
inactive: Potency [1] | outcome [2] | Potency [3] | outcome [4] | Potency [5] | outcome [6] | outcome [7] | outcome [8] | Potency [9] | outcome [10] | Potency [16] | outcome [12] | outcome [14] | outcome [18] | activity change, positive = activation [17] 2.8%

CC(C)(O)CCCC1=CCC(C=O)CC1 (stereo unspecified)
inactive: Potency [1] | outcome [2] | Potency [3] | outcome [4] | Potency [5] | outcome [6] | outcome [7] | outcome [8] | Potency [9] | outcome [10] | Potency [11] | outcome [12] | outcome [13] | outcome [14] | outcome [15]

CC(C)C[P+](C)(CC(C)C)CC(C)C
inactive: Potency [1] | outcome [2] | Potency [3] | outcome [4] | Potency [5] | outcome [6] | outcome [8] | outcome [10] | Potency [11] | outcome [12] | outcome [13] | outcome [14] | outcome [15] | outcome [18] | activity change, positive = activation [17] -12.2%

CCCCCCCCCCCCCCCC/C=C/C1CC(=O)OC1=O (stereo unspecified)
inactive: Potency [1] | outcome [2] | outcome [19] | outcome [4] | Potency [5] | outcome [6] | Potency [11] | outcome [12] | outcome [13] | outcome [14] | outcome [15]

Cc1ccc(S(=O)(=O)NC(=O)NN2CC3CCCC3C2)cc1 (stereo unspecified)
inactive: Potency [1] | outcome [2] | Potency [3] | outcome [4] | Potency [5] | outcome [6] | outcome [7] | outcome [8] | Potency [9] | outcome [10] | Potency [11] | outcome [12] | outcome [15]

CC(=O)c1c(C)cc(C(C)(C)C)cc1C
inactive: Potency [1] | outcome [2] | outcome [4] | Potency [5] | outcome [6] | outcome [7] | outcome [8] | Potency [9] | outcome [10] | Potency [16] | outcome [12] | outcome [14] | outcome [18] | activity change, positive = activation [17] -1.7%

CCCCOCCCC
inactive: Potency [1] | outcome [2] | Potency [3] | outcome [4] | Potency [5] | outcome [6] | outcome [8] | Potency [9] | outcome [10] | Potency [16] | Potency [11] | outcome [12] | outcome [14] | outcome [15] | outcome [18] | activity change, positive = activation [17] 4.99%

CC1(C)C(=O)C(C)(C)C1=O
inactive: Potency [1] | outcome [2] | outcome [4] | Potency [5] | outcome [6] | outcome [7] | outcome [8] | Potency [9] | outcome [10] | outcome [12] | outcome [13] | outcome [14] | outcome [15]

c1cc2ccc3ccc4ccc5cccc6c(c1)c2c3c4c56
inactive: activity change, negative = cytotoxicity [1] 0.199% [at 2.72 µM] | activity change, negative = cytotoxicity [2] 4.71% [at 3.27 µM] | activation [3] -0.114% [at 3.75 µM] | viability change, negative = cytotoxic [4] 2.9% [at 3.27 µM] | activity change, negative = inhibition [5] 1.19% [at 4.07 µM] | viability change, negative = cytotoxic [6] 2.84% [at 3.27 µM] | activity change, negative = cytotoxicity [7] 2.07% [at 3.26 µM] | activity, negative = inhibition [8] 27.3% [at 3.26 µM] | activation [9] 5.04% [at 3.27 µM] | viability change, negative = cytotoxic [10] -0.219% [at 3.27 µM] | activation [11] 11.3% [at 3.27 µM] | activity change, negative = cytotoxicity [12] -14.1% [at 2.72 µM] | activation [14] 6.16% [at 2.67 µM] | activity change, negative = cytotoxicity [15] 0.956% [at 5.43 µM]

CCCCCCCCCCCCCCCCN(C)C
inactive: activity change, negative = cytotoxicity [1] 1.35% [at 6.97 µM] | activity change, negative = cytotoxicity [2] 0.211% [at 8.39 µM] | activation [3] -0.996% [at 8.36 µM] | viability change, negative = cytotoxic [4] 0.965% [at 8.39 µM] | activity change, negative = inhibition [5] 3.25% [at 10.5 µM] | viability change, negative = cytotoxic [6] 4.94% [at 8.39 µM] | activity change, negative = cytotoxicity [7] 4.91% [at 8.39 µM] | viability change, negative = cytotoxic [10] 6.95% [at 8.39 µM] | activation [11] -17.9% [at 8.39 µM] | activity change, negative = cytotoxicity [12] -5.55% [at 6.97 µM] | activation (H2AX phosphorylation) [13] 1.56% [at 14 µM]

CC(C)(C)C(=O)CCc1ccc(Cl)cc1
inactive: Potency [1] | outcome [19] | Potency [3] | outcome [4] | Potency [5] | outcome [6] | outcome [7] | outcome [8] | Potency [9] | outcome [10] | Potency [16] | outcome [12] | outcome [14] | outcome [15] | outcome [18] | activity change, positive = activation [17] 2.37%

COc1cnc(NS(=O)(=O)c2ccc(N)cc2)nc1
inactive: Potency [1] | outcome [2] | Potency [3] | outcome [4] | Potency [5] | outcome [6] | outcome [7] | Potency [9] | outcome [10] | Potency [16] | Potency [20] | Potency [11] | outcome [12] | outcome [14] | outcome [18] | activity change, positive = activation [17] 4.16% [at 42.5 µM]

BrCCOc1ccccc1
inactive: Potency [1] | outcome [2] | Potency [3] | outcome [4] | Potency [5] | outcome [6] | outcome [7] | Potency [16] | Potency [20] | outcome [12] | outcome [13] | outcome [14] | outcome [18]
